# Measured values as given in PubChem BioAssay.
# This is one part of the list. Values without a mark were called inactive. Active and inactive are the calls of the source.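 How the source made its calls, unless noted: active means dye signal at least 3 control SD above or below untreated wells in both duplicates, raw fluorescence within 3, either direction; inactive means the rest.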
# Experiments:
# [1] = target: Inward rectifier potassium channel 2 (Mus musculus) (UniProt P35561); experiment: mouse Kir2.1 channel blockers, retest, confirmation, cell-based, FluxOR thallium flux, duplicate (AID 2032;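 active means Primary-screen hit whose thallium flux fell at least 3 control SD below untreated wells in both duplicates, with normal baseline fluorescence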); conditions: Kir2.1-expressing cells, FluxOR thallium flux fluorescence, at 10 µM; active compounds read low
# Chain of Inward rectifier potassium channel 2 (Mus musculus) (P35561 whole entry, looked up): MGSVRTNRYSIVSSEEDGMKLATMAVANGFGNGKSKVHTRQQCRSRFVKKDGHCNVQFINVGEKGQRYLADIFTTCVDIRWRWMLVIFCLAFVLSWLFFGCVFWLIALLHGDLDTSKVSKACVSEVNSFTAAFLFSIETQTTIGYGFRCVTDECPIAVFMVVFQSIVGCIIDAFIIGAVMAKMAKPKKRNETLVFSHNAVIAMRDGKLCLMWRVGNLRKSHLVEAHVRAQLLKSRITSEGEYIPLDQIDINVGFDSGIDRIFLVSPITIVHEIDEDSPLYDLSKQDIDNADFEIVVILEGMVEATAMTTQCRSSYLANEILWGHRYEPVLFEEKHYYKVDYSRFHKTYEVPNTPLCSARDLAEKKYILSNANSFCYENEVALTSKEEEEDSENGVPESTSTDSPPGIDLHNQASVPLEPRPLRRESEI
# [2] = nonspecific thallium flux effects in parental HEK293 cells, confirmation, counter-screen for Kir2.1 inhibitor project, cell-based, FluxOR thallium flux, duplicate, single concentration (AID 2105); conditions: FluxOR thallium flux fluorescence, at 10 µM; 0% = unstimulated blank wells;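 on FluxOR signal as % of negative control (100 = no effect): percent is based on the flux ratio of peak minus minimum fluorescence over baseline F0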
# [3] = target: Voltage-gated inwardly rectifying potassium channel KCNH2 (Homo sapiens) (UniProt Q12809); experiment: hERG channel inhibition, counter-screen for Kir2.1 inhibitor project, cell-based, thallium flux (AID 2236; call rule not given here;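 further: host cells are CHO cells stably expressing hERG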); conditions: hERG-expressing cells, at 10 µM; active compounds read high
# Chain of Voltage-gated inwardly rectifying potassium channel KCNH2 (Homo sapiens) (Q12809 whole entry, looked up): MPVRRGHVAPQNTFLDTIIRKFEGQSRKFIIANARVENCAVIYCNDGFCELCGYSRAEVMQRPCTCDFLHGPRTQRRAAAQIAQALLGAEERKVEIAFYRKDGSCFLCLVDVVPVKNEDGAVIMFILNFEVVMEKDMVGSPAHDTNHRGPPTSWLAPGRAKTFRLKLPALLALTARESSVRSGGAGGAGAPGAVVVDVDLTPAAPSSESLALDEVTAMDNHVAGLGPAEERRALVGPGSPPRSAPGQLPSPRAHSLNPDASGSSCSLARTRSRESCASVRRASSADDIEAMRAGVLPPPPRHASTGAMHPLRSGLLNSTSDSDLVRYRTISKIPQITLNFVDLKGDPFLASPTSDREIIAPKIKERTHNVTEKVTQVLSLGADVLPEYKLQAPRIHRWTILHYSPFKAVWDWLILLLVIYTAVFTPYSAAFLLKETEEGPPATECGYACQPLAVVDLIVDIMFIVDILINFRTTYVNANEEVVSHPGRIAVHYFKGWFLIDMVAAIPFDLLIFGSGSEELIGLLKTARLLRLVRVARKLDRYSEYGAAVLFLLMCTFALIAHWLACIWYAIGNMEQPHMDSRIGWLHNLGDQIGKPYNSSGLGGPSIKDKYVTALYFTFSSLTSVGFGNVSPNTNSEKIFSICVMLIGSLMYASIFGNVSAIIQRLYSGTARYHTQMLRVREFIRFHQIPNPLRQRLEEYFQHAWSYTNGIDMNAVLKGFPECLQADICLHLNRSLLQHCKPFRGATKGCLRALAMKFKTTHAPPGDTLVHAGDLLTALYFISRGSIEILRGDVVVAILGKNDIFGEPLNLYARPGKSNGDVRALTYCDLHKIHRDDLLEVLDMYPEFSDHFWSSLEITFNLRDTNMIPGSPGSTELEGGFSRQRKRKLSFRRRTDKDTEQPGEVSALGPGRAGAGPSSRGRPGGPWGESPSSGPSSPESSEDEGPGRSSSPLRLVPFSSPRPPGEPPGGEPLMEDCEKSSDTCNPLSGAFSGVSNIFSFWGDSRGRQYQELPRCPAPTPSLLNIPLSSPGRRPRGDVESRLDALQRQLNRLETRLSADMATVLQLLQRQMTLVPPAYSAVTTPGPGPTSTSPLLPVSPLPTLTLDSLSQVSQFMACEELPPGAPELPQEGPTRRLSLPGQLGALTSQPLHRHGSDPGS
# [4] = target: Potassium channel subfamily K member 9 (Homo sapiens) (UniProt Q9NPC2); experiment: KCNK9 channel inhibition, selectivity assay for Kir2.1 inhibitor project, cell-based (AID 2329; call rule not given here); conditions: KCNK9-expressing cells, ion flux inhibition, at 10 µM; active compounds read high
# [5] = target: Inward rectifier potassium channel 2 (Mus musculus) (UniProt P35561); experiment: mouse Kir2.1 channel blockers, Kir2.1 inhibitor project, cell-based, secondary, automated electrophysiology (AID 463252; call rule not given here); conditions: Kir2.1 cells, automated patch-clamp current inhibition, at 25 µM; active compounds read high
smiles,measurement,setting,value
COc1ccc2c(c1)C=CC1(O2)N(CCO)c2ccccc2C1(C)C (stereo not drawn),outcome,[1],inactive
same,FluxOR signal as % of negative control (100 = no effect),[2],53.5% (active)
COc1ccc(F)c(-c2nc(CN3CCC(c4ccccc4)CC3)c(C)o2)c1,"Tl flux remaining, % of negative control (active compounds read low)",[1],45.5% (active)
same,outcome,[2],inactive
Cn1c(SCC(=O)N2CCCc3ccccc32)nc2ccccc2c1=O,"Tl flux remaining, % of negative control (active compounds read low)",[1],71.5% (active)
same,FluxOR signal as % of negative control (100 = no effect),[2],66.5% (active)
C=CCNC(=S)/N=c1/ccccn1Cc1ccccc1,"Tl flux remaining, % of negative control (active compounds read low)",[1],64% (active)
same,outcome,[2],inactive
COc1ccccc1CCNS(=O)(=O)c1cc2c3c(c1)C(C)C(=O)N3CCC2 (stereo not drawn),"Tl flux remaining, % of negative control (active compounds read low)",[1],62% (active)
same,outcome,[2],inactive
CC(C)(C)c1cc2cccnc2n1Cc1cccc(F)c1,"Tl flux remaining, % of negative control (active compounds read low)",[1],72% (active)
same,outcome,[2],inactive
COc1ccc(CCC(C)N2CCc3ccccc3C2)cc1 (stereo not drawn),"Tl flux remaining, % of negative control (active compounds read low)",[1],25.5% (active)
same,outcome,[2],inactive
CC1COc2ccccc2N1S(=O)(=O)c1ccccc1 (stereo not drawn),"Tl flux remaining, % of negative control (active compounds read low)",[1],60% (active)
same,outcome,[2],inactive
CSc1c(SCc2ccccc2)cnn(Cc2ccccc2)c1=O,outcome,[1],inactive
same,outcome,[2],inactive
c1ccc(CSc2nnc(-c3ccco3)n2Cc2ccccc2)cc1,"Tl flux remaining, % of negative control (active compounds read low)",[1],54% (active)
same,outcome,[2],inactive
Cc1ccc(-c2nn(-c3ccccc3)cc2/C=C2\SC(=S)N(CCCCCC(=O)O)C2=O)o1,outcome,[1],inactive
same,FluxOR signal as % of negative control (100 = no effect),[2],75% (active)
CC12CN(Cc3ccccc3)CC(C)(CN(Cc3ccccc3)C1)C2=NO,"Tl flux remaining, % of negative control (active compounds read low)",[1],54.5% (active)
same,outcome,[2],inactive
CCCCCCCCCCOC(=O)Cn1c(COc2cccc(OC)c2)[n+](C)c2ccccc21,outcome,[1],inactive
same,outcome,[2],inactive
O=C(Cc1c[nH]c2ccccc12)OCCOC(=O)Cc1c[nH]c2ccccc12,"Tl flux remaining, % of negative control (active compounds read low)",[1],48.5% (active)
same,outcome,[2],inactive
COc1ccc(C(CCNCc2ccccc2F)c2ccc(F)cc2)cc1 (stereo not drawn),"Tl flux remaining, % of negative control (active compounds read low)",[1],39.5% (active)
same,outcome,[2],inactive
CCC(Cc1ccccc1)NS(=O)(=O)c1ccc2c(c1)NC(=O)CS2 (stereo not drawn),"Tl flux remaining, % of negative control (active compounds read low)",[1],62% (active)
same,outcome,[2],inactive
COc1ccc(Nc2ncnc3sc(C)cc23)cc1,outcome,[1],inactive
same,outcome,[2],inactive
COc1cccc(CN(C)CC2CCCN(CCc3ccc(Cl)cc3)C2)c1OC (stereo not drawn),"Tl flux remaining, % of negative control (active compounds read low)",[1],49% (active)
same,outcome,[2],inactive
OCCNCc1cccc(OCc2ccccc2Cl)c1,"Tl flux remaining, % of negative control (active compounds read low)",[1],62% (active)
same,outcome,[2],inactive
Clc1ccc(-c2cc(C3CCNCC3)[nH]n2)c(Cl)c1,"Tl flux remaining, % of negative control (active compounds read low)",[1],22.5% (active)
same,outcome,[2],inactive
COc1cccc(CNCCc2c[nH]c3ccccc23)c1OCc1ccccc1F,"Tl flux remaining, % of negative control (active compounds read low)",[1],23.5% (active)
same,outcome,[2],inactive
CCCCCCCCn1c2c(c(=N)c3c1CCC3)CCCC2,"Tl flux remaining, % of negative control (active compounds read low)",[1],10% (active)
same,outcome,[2],inactive
CCCOc1ccc(C(=O)C(CCC(CNCC)C(=O)c2ccc(OCCC)cc2)CNCC)cc1 (stereo not drawn),"Tl flux remaining, % of negative control (active compounds read low)",[1],48% (active)
same,outcome,[2],inactive
CN(Cc1ccccc1)C(=O)CCc1ccccc1,outcome,[1],inactive
same,outcome,[2],inactive
CCC(=O)OCc1c(C(F)(F)F)nn(C)c1Oc1cccc(C(F)(F)F)c1,outcome,[1],inactive
same,outcome,[2],inactive
O=C(Nc1ccccc1Cl)/C(Cl)=C(\Cl)S(=O)c1ccccc1 (stereo not drawn),"Tl flux remaining, % of negative control (active compounds read low)",[1],60.5% (active)
same,FluxOR signal as % of negative control (100 = no effect),[2],57.5% (active)
COc1ccc(CCNCc2c(-c3ccccc3)n(C)c3ccccc23)cc1,"Tl flux remaining, % of negative control (active compounds read low)",[1],33.5% (active)
same,FluxOR signal as % of negative control (100 = no effect),[2],72% (active)
CN(Cc1ccccc1)CC(O)COc1ccc(CNCc2cc3ccccc3s2)cc1 (stereo not drawn),"Tl flux remaining, % of negative control (active compounds read low)",[1],33.5% (active)
same,FluxOR signal as % of negative control (100 = no effect),[2],74.5% (active)
NC(N)=Nc1nc(-c2ccccc2)c2cc(Cl)ccc2n1,outcome,[1],inactive
same,outcome,[2],inactive
Clc1c(OCCCn2ccnc2)ccc2ccccc12,outcome,[1],inactive
same,outcome,[2],inactive
O=C(CCl)N(Cc1cccc([N+](=O)[O-])c1)c1cccc(Cl)c1,outcome,[1],inactive
same,outcome,[2],inactive
COCCNC(=O)COc1ccc(N(C)S(=O)(=O)c2ccc3ccccc3c2)cc1,"Tl flux remaining, % of negative control (active compounds read low)",[1],58% (active)
same,outcome,[2],inactive
COc1cccc(CN(C)CC(O)COC(c2ccccc2)c2ccccc2C)c1 (stereo not drawn),"Tl flux remaining, % of negative control (active compounds read low)",[1],66% (active)
same,outcome,[2],inactive
COc1ccccc1-c1n[nH]c2c1[C@H](C)CC[C@H]2C(C)C,outcome,[1],inactive
same,outcome,[2],inactive
C(=C\c1ccccc1)/CSc1nnc(-c2cccnc2)n1Cc1ccco1,"Tl flux remaining, % of negative control (active compounds read low)",[1],37% (active)
same,outcome,[2],inactive
CCN(CC)CCC(c1ccc2c(c1)OCO2)c1c(OC)cc(OC)c2c(-c3ccccc3)cc(=O)oc12 (stereo not drawn),"Tl flux remaining, % of negative control (active compounds read low)",[1],65.5% (active)
same,outcome,[2],inactive
CCn1cc(CCC(=O)NCc2ccc(F)cc2)c2ccccc21,"Tl flux remaining, % of negative control (active compounds read low)",[1],56.5% (active)
same,outcome,[2],inactive
COc1cc(CNCc2ccc(OC)c3ccccc23)cc(OC)c1OC,"Tl flux remaining, % of negative control (active compounds read low)",[1],51% (active)
same,outcome,[2],inactive
CC(C)(c1ccccc1)c1ccc(OCCN2CCCC2)cc1,"Tl flux remaining, % of negative control (active compounds read low)",[1],44% (active)
same,outcome,[2],inactive
CCCc1cc(=O)[nH]c(SCC(=O)c2cc(C)n(CCC)c2C)n1,"Tl flux remaining, % of negative control (active compounds read low)",[1],60% (active)
same,outcome,[2],inactive
same,outcome,[3],inactive
same,outcome,[4],inactive
same,inhibition,[5],30.9% (active)
Clc1cccc(Cl)c1OCCOCCNCc1ccccc1,"Tl flux remaining, % of negative control (active compounds read low)",[1],33% (active)
same,outcome,[2],inactive
same,outcome,[3],inactive
same,outcome,[4],inactive
same,inhibition,[5],69.6% (active)
